Assay outcomes from PubChem.
BoNT-F LC inh: inhibitors of Botulinum neurotoxin F light chain protease; Multiplex microsphere protease cleavage assay, flow cytometry; inhibition, % at 10 µM; actives 0.22% (n = 360,000); AID 588497; in the data active = inhibition above about 35%, passing the limit was not always enough; inconclusive = no clear call, values can overlap the other calls
Bead autofluor: flagged as autofluorescent in microsphere protease counterscreen | compound autofluorescence counterscreen, microsphere flow cytometry; hits give high values | fluorescence intensity (concentration not given with the values) | actives 3.1% (n = 360,000) | AID 624483; in the data active = fluorescence intensity above about 16000; inconclusive = no clear call, values can overlap the other calls
GDH-TPI counter-1: counter-screen for M. tuberculosis FBA inhibitors: GDH-TPI coupled enzymes | actives 1.2% (n = 360,000) | AID 588335 | GDH-TPI coupled enzyme counterscreen, NADH absorbance | inhibition, % at 4.8 µM; in the data active = inhibition above about 30%
BoNT-A LC inh2: blocks Botulinum neurotoxin A light chain protease; multiplex microsphere protease substrate cleavage, flow cytometry; inhibition, % at 10 µM; actives 0.17% (n = 360,000); AID 588499; in the data active = inhibition above about 30%; inconclusive = no clear call, values can overlap the other calls
Anthrax LF inh2: blocks Bacillus anthracis lethal factor protease; P15917; multiplex microsphere protease cleavage assay, LF; inhibition, % at 10 µM; actives 0.12% (n = 360,000); AID 588501; in the data active = inhibition above about 30%; inconclusive = no clear call, values can overlap the other calls
FBA Mtb inh: inhibits M. tuberculosis FBA enzyme; P9WQA3; purified M. tuberculosis FBA, fluorescence read-out; inhibition, % at 1 µM; actives 2.3% (n = 360,000); AID 588726
Mtb FBA inh conf: Mtb FBA inhibition, confirmed; shares compounds with FBA Mtb inh; purified M. tuberculosis FBA, fluorescence read-out; inhibition, % at 1 µM; actives 78% (n = 5,600); AID 651616
GDH-TPI counter-2: counter-screen for M. tuberculosis FBA inhibitors: GDH-TPI coupled enzyme inhibition. shares compounds with FBA Mtb inh. GDH-TPI coupled enzyme counterscreen, fluorescence. inhibition, % at 1 µM. actives 81% (n = 5,600). AID 652141; in the data active = inhibition above about 10%
Large screens that a line does not name were inactive (follow-up assays come after a bar, where shown). Only some compounds are listed: those with a hit (about 6.6% of all), similar ones and a draw of the others. Rule as the data show it, unless noted: active = inhibition above about 27%; inactive = the rest.

CCc1nnc(NC(=O)/C=C/c2cccs2)s1	none
CC(=O)Nc1sc(N/N=C/c2ccc(N(C)C)cc2)nc1-c1ccc(C)cc1	GDH-TPI counter-1 40, FBA Mtb inh 39 | Mtb FBA inh conf 132 | GDH-TPI counter-2 102
O=C(c1cc(-c2ccccc2)nc2ccccc12)N1CCN(c2ccccn2)CC1	none
COc1ccc(-c2cc(-c3ccc(Cl)cc3)c(C#N)c(SCC(=O)O)n2)cc1	BoNT-F LC inh inconclusive, FBA Mtb inh 47 | Mtb FBA inh conf 53 | GDH-TPI counter-2 37
Cc1onc(-c2c(F)cccc2Cl)c1C(=O)NC(=S)NCc1cccnc1	none
O=C(c1cc(-c2cccc(Br)c2)nc2ccccc12)N1CCCC1	none
CCOc1ccc(NC(=S)N2CCN(S(C)(=O)=O)CC2)cc1	none
COc1ccc(Br)cc1CN(C)CC(O)COc1ccc(Br)cc1 (centres undefined)	FBA Mtb inh 53.2 | Mtb FBA inh conf 66.7 | GDH-TPI counter-2 53.6
Cc1cc(OCC(=O)N2CCC(C(N)=O)CC2)c2c(C)cc(=O)oc2c1	FBA Mtb inh 33 | Mtb FBA inh conf inactive | GDH-TPI counter-2 15
Cc1ccccc1CSc1nnc(-c2ccncc2)n1C	none
CN1CC=C2C(C#N)=C(N)C(C#N)(C#N)[C@H](c3cccc(Cl)c3)C2C1 (some centres undefined)	FBA Mtb inh 28.5 | Mtb FBA inh conf inactive | GDH-TPI counter-2 inactive
COc1ccc(-c2cc3nc(NCCN4CCCC4)n(C)c(=O)c3s2)cc1OC	FBA Mtb inh 39 | Mtb FBA inh conf 96 | GDH-TPI counter-2 73
c1ccc(C[n+]2cccc3c4ccccc4ccc32)cc1	FBA Mtb inh 40 | Mtb FBA inh conf active | GDH-TPI counter-2 active
Cc1ccc(NC(=S)NC(NC(=O)c2ccco2)C(Cl)(Cl)Cl)cc1 (centres undefined)	none
CCCCN(CC)CCCNC(=O)c1cc2c(=O)[nH]c3ccccc3c2s1	FBA Mtb inh 72 | Mtb FBA inh conf 170 | GDH-TPI counter-2 153
O=C(Nc1ccc(F)cc1F)c1cc(Cl)sc1Cl	none
C=CCNC(=S)N/N=C/c1ccccc1OCCOc1ccccc1	none
CCCCCn1c(NC(=O)c2ccco2)c(C(=O)OCC)c2nc3ccccc3nc21	FBA Mtb inh 54 | Mtb FBA inh conf 134 | GDH-TPI counter-2 100
CN(C)c1ccc(/C=C/c2ccc3ccccc3[n+]2C)cc1	none
OC1CCN(c2cc(-c3ccccc3)nc3cc(-c4ccc(F)cc4)nn23)CC1	none
CCOC(=O)c1nc2sc3c(c2c(=O)[nH]1)CCC(C)C3 (centres undefined)	FBA Mtb inh 101 | Mtb FBA inh conf 74 | GDH-TPI counter-2 57
CCOc1ccc(C(C(=O)NC(C)(C)C)N(CCOC)C(=O)CCC(=O)Nc2ccccn2)cc1 (centres undefined)	FBA Mtb inh 40 | Mtb FBA inh conf 60 | GDH-TPI counter-2 53
CCc1cc(=O)oc2cc(C)cc(OCC(=O)NCC3CCC(C(=O)O)CC3)c12 (centres undefined)	none
CCN(CC)C(=O)CSc1nnc(-c2ccccn2)n1Cc1ccccc1	none
COc1cc(OC)cc(-c2c(-c3cccs3)c3cc(-c4cccc5[nH]ccc45)ccc3n2C)c1	FBA Mtb inh 47 | Mtb FBA inh conf 112 | GDH-TPI counter-2 79
Fc1ccc(-c2cc(C(F)(F)F)n3ncnc3n2)cc1	FBA Mtb inh 85.1 | Mtb FBA inh conf 129.8 | GDH-TPI counter-2 129.4
Cc1cc(OC(C)C(=O)NCCCn2ccnc2)c2c(C)cc(=O)oc2c1 (centres undefined)	FBA Mtb inh 96 | Mtb FBA inh conf active | GDH-TPI counter-2 active
COc1ccc(C(O)c2ncc(-c3ccc4ccccc4c3)[nH]2)cc1 (centres undefined)	FBA Mtb inh 31.7 | Mtb FBA inh conf active | GDH-TPI counter-2 active
COc1cc(CNn2nnnc2N)cc(Br)c1OCC(=O)NC(C)(C)C	none
COC(=O)c1c(NC(=O)CN2CCN(Cc3ccc4c(c3)OCO4)CC2)sc(C)c1C	Bead autofluor inconclusive
Cc1cc(=O)oc2cc(OCC(=O)OCC(=O)N3CCC(C)CC3)ccc12	FBA Mtb inh 42 | Mtb FBA inh conf 182 | GDH-TPI counter-2 131
COc1cc(OC)c(C2=NOC(C(=O)Nc3ccc4c(c3)OCO4)C2)cc1Cl (centres undefined)	FBA Mtb inh 57.1 | Mtb FBA inh conf 52.8 | GDH-TPI counter-2 42.4
Cc1c(OCC(=O)NC2CC(C)(C)NC(C)(C)C2)ccc2c1oc(=O)c1ccccc12	FBA Mtb inh 63 | Mtb FBA inh conf 50 | GDH-TPI counter-2 59
Cc1cscc1-c1nc(NCC2CC2)nc2ccsc12	FBA Mtb inh 37.1 | Mtb FBA inh conf 127.0 | GDH-TPI counter-2 100.1
CC1(C(=O)NS(=O)(=O)C2CC2)CCCN(C(=O)c2ccco2)C1 (centres undefined)	none
Cc1c(NS(=O)(=O)c2cc(C(=O)N(C)Cc3ccccc3)ccc2Cl)c(=O)n(-c2ccccc2)n1C	none
Cc1cccn2c(=O)c3cc(C(=O)N4CCN(Cc5ccccc5)CC4)sc3nc12	Bead autofluor inconclusive, FBA Mtb inh 57 | Mtb FBA inh conf inactive | GDH-TPI counter-2 inactive
CC(O)CNc1nc2ccccc2n1CC(=O)N1CCN(Cc2ccccc2)CC1 (centres undefined)	none
Cc1ccc(S(=O)(=O)c2c(N)n(NC(=O)c3ccco3)c3nc4ccccc4nc23)cc1	FBA Mtb inh 35 | Mtb FBA inh conf inactive | GDH-TPI counter-2 inactive
Cn1nc(-c2ccccc2)c(CSc2ccccc2Cl)c1Cl	none
COC(=O)C1=CN(Cc2ccc(OC)c(OC)c2)C=C(C(=O)OC)C1c1cccc(O)c1	FBA Mtb inh 111 | Mtb FBA inh conf 109 | GDH-TPI counter-2 82
Cc1cc(NC(=O)COC(=O)c2ccc(C)c(C)c2)no1	none
CN(C)CCCNC(=O)C[C@H]1C[C@H](C(=O)N2CCOCC2)[C@@]2(C)c3[nH]c4cc(-c5ccco5)ccc4c3CCN2C1=O	FBA Mtb inh 33 | Mtb FBA inh conf 135 | GDH-TPI counter-2 110
COc1ccc2c(c1)cc(C(=O)N[C@@H](CCSC)C(=O)N1CCC[C@H]1C(=O)O)n2C	FBA Mtb inh 111.1 | Mtb FBA inh conf inactive | GDH-TPI counter-2 inactive
COc1ccc2oc(C(=O)OCC(=O)NCc3ccc(OC)c(OC)c3)c(C)c2c1	none
Cc1cccc(C)c1N(CC(=O)NCc1ccccc1)C(=O)c1csnn1	none
O=C(NCCO)c1ccc2[nH]c3ccccc3c2c1	FBA Mtb inh 34.7 | Mtb FBA inh conf inactive | GDH-TPI counter-2 inactive
CN(Cc1ccccc1)C(=O)c1ccc(NC(=O)C2=CSCCO2)cc1	none
Cc1oc(C(=O)O)cc1COc1ccc2c3c(c(=O)oc2c1)CCC3	Bead autofluor 20992, BoNT-A LC inh2 inconclusive, FBA Mtb inh 38 | Mtb FBA inh conf 55 | GDH-TPI counter-2 44
O=C(Nc1cccnc1)Nc1ccccc1Cl	none
CC(c1ccccn1)N(Cc1ccco1)C(=S)Nc1cccc(F)c1 (centres undefined)	none
